Laboratory results as given in PubChem BioAssay AID1159580 (chemical genetic matrix, 2015).
“And” between values parts separate entries of the source, which are not always exact repeats. Equal values may be shown once. The whole screen tested about 5,500 compounds, of which about 2,000 (36%) were called active. Inconclusive results (about 18%) are left out. Cut-off read from the data, not from the text of the source: active = normalized growth mostly below about 0.91 (no sharp cut-off); inconclusive = no clear call, values can overlap the other calls; inactive = mostly above about 0.92. The list shows a part of the results.

Assay: chemical genetic growth profiling, strain panel (AID 1159580);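 note: tested at 20 µM; growth read once vehicle control cultures reached saturation at 30 °C; 1 = growth at the plate median or of vehicle wells; lower values mean less growth of the strain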
Settings: S. cerevisiae deletion strains, growth OD

Measured: normalized growth

CC[C@H]1CN2CCc3cc(OC)c(OC)cc3C2C[C@@H]1CC1NCCc2cc(OC)c(OC)cc21 (some centres undefined)
inactive: locus YAL021C, strain ccr4, stronger effect = lower value 0.988 | locus YAL026C, strain drs2, stronger effect = lower value 0.989 | locus YAL030W, strain snc1, stronger effect = lower value 0.983 | locus YBL061C, strain skt5, stronger effect = lower value 1 | locus YBR009C, strain hhf1, stronger effect = lower value 0.971 | locus YBR021W, strain FUR4, stronger effect = lower value 1.02 | locus YBR023C, strain chs3, stronger effect = lower value 0.987 | locus YBR171W, strain sec66, stronger effect = lower value 0.996 | locus YBR229C, strain ROT2, stronger effect = lower value 0.997 | locus YBR231C, strain swc5, stronger effect = lower value 0.993 | locus YBR279W, strain paf1, stronger effect = lower value 0.979 | locus YCL011C, strain gbp2, stronger effect = lower value 0.983 | locus YCL016C, strain dcc1, stronger effect = lower value 0.996 | locus YCL029C, strain bik1, stronger effect = lower value 0.989 | locus YCL069W, strain vba3, stronger effect = lower value 0.98 | locus YCR088W, strain abp1, stronger effect = lower value 0.995 | locus YDL005C, strain med2, stronger effect = lower value 0.988 | locus YDL035C, strain GPR1, stronger effect = lower value 1.01 | locus YDL040C, strain nat1, stronger effect = lower value 0.965 | locus YDL074C, strain BRE1, stronger effect = lower value 1 | locus YDL101C, strain DUN1, stronger effect = lower value 1.01 | locus YDL134C, strain PPH21, stronger effect = lower value 1 | locus YDL185W, strain tfp1, stronger effect = lower value 1 | locus YDL192W, strain arf1, stronger effect = lower value 0.987 | locus YDR001C, strain nth1, stronger effect = lower value 0.982 | locus YDR069C, strain doa4, stronger effect = lower value 0.946 | locus YDR101C, strain arx1, stronger effect = lower value 0.988 | locus YDR137W, strain rgp1, stronger effect = lower value 0.961 | locus YDR150W, strain NUM1, stronger effect = lower value 1.02 | locus YDR159W, strain sac3, stronger effect = lower value 0.899 | locus YDR162C, strain NBP2, stronger effect = lower value 1.03 | locus YDR195W, strain ref2 0.914 | locus YDR297W, strain sur2, stronger effect = lower value 0.979 | locus YDR318W, strain mcm21, stronger effect = lower value 1.01 | locus YDR334W, strain swr1, stronger effect = lower value 0.929 | locus YDR335W, strain msn5, stronger effect = lower value 0.974 | locus YDR388W, stronger effect = lower value 0.994 | locus YDR392W, strain spt3, stronger effect = lower value 0.917 | locus YDR502C, strain sam2, stronger effect = lower value 0.971 | locus YEL003W, strain gim4, stronger effect = lower value 0.979 | locus YEL037C, strain rad23, stronger effect = lower value 0.968 | locus YEL061C, strain CIN8 (second series), stronger effect = lower value 0.978 | locus YEL061C, strain CIN8, stronger effect = lower value 1.01 | locus YER015W, strain faa2, stronger effect = lower value 0.979 | locus YER016W, strain bim1, stronger effect = lower value 1.04 | locus YER110C, stronger effect = lower value 0.996 | locus YER111C, strain swi4, stronger effect = lower value 0.973 | locus YER155C, strain BEM2 (second series), stronger effect = lower value 0.962 | locus YER155C, strain BEM2, stronger effect = lower value 1.01 | locus YER167W, strain BCK2, stronger effect = lower value 1.01 | locus YFR010W, strain ubp6, stronger effect = lower value 0.956 | locus YGL078C, strain dbp3, stronger effect = lower value 0.986 | locus YGL086W, strain mad1, stronger effect = lower value 0.968 | locus YGL167C, strain pmr1, stronger effect = lower value 0.96 | locus YGL173C, strain kem1, stronger effect = lower value 0.962 | locus YGL227W, strain vid30, stronger effect = lower value 0.983 | locus YGL240W, strain doc1, stronger effect = lower value 0.945 | locus YGL248W, strain PDE1, stronger effect = lower value 1.02 | locus YGL253W, strain hxk2, stronger effect = lower value 0.95 | locus YGR078C, strain PAC10, stronger effect = lower value 1.02 | locus YGR135W, strain pre9, stronger effect = lower value 1.01 | locus YGR252W, strain gcn5, stronger effect = lower value 1 | locus YHR013C, strain ard1, stronger effect = lower value 0.941 | locus YHR027C, strain rpn1, stronger effect = lower value 0.985 | locus YHR030C, strain SLT2, stronger effect = lower value 1.01 and 1.04 | locus YHR079C, strain IRE1 (second series), stronger effect = lower value 1 | locus YHR079C, strain IRE1, stronger effect = lower value 1.12 | locus YHR094C, strain hxt1, stronger effect = lower value 0.997 | locus YHR129C, strain ARP1, stronger effect = lower value 1.01 | locus YHR142W, strain chs7, stronger effect = lower value 0.972 | locus YHR200W, strain rpn10, stronger effect = lower value 1.01 | locus YIL066C, strain RNR3, stronger effect = lower value 0.993 | locus YIL073C, strain SPO22, stronger effect = lower value 1.02 | locus YIL125W, strain kgd1, stronger effect = lower value 0.995 | locus YIR030C, strain dcg1, stronger effect = lower value 0.994 | locus YJL092W, strain hpr5, stronger effect = lower value 0.987 | locus YJL095W, strain BCK1 (second series), stronger effect = lower value 0.977 | locus YJL095W, strain BCK1, stronger effect = lower value 1.04 and 1.05 | locus YJL115W, strain asf1, stronger effect = lower value 0.962 | locus YJL129C, strain trk1, stronger effect = lower value 0.983 | locus YJL134W, strain LCB3, stronger effect = lower value 1.01 | locus YJL154C, strain vps35, stronger effect = lower value 0.979 | locus YJL164C, strain tpk1, stronger effect = lower value 0.978 | locus YJL166W, strain qcr8, stronger effect = lower value 0.962 | locus YJL168C, strain set2, stronger effect = lower value 1 | locus YJL187C, strain SWE1 (second series), stronger effect = lower value 1.02 | locus YJL187C, strain SWE1, stronger effect = lower value 0.979 | locus YJR043C, strain POL32, stronger effect = lower value 1.02 | locus YJR066W, strain TOR1, stronger effect = lower value 0.996 | locus YKL068W, stronger effect = lower value 1.01 | locus YKL085W, strain MDH1 (second series), stronger effect = lower value 1.02 | locus YKL085W, strain MDH1, stronger effect = lower value 1.02 | locus YKL160W, strain elf1, stronger effect = lower value 1.01 | locus YKR001C, strain vps1, stronger effect = lower value 1 | locus YKR026C, strain gcn3, stronger effect = lower value 0.986 | locus YKR091W, strain srl3, stronger effect = lower value 0.987 | locus YLL001W, strain dnm1, stronger effect = lower value 0.985 | locus YLL026W, stronger effect = lower value 0.992 | locus YLL041C, strain sdh2, stronger effect = lower value 0.989 | locus YLR027C, strain aat2, stronger effect = lower value 0.989 | locus YLR039C, strain RIC1, stronger effect = lower value 1.01 | locus YLR058C, strain SHM2, stronger effect = lower value 1.01 | locus YLR102C, strain apc9, stronger effect = lower value 0.999 | locus YLR113W, strain HOG1, stronger effect = lower value 1.06 | locus YLR221C, strain rsa3, stronger effect = lower value 0.984 | locus YLR258W, strain gsy2, stronger effect = lower value 0.985 | locus YLR262C, strain YPT6 (second series), stronger effect = lower value 0.978 | locus YLR262C, strain YPT6, stronger effect = lower value 1.06 | locus YLR268W, strain sec22, stronger effect = lower value 0.98 | locus YLR320W, strain mms22, stronger effect = lower value 0.948 | locus YLR330W, strain CHS5, stronger effect = lower value 1.01 | locus YLR342W, strain FKS1 (second series), stronger effect = lower value 0.987 | locus YLR342W, strain FKS1, stronger effect = lower value 1 | locus YLR357W, strain rsc2, stronger effect = lower value 0.967 | locus YLR370C, strain arc18, stronger effect = lower value 0.98 | locus YLR371W, strain rom2, stronger effect = lower value 0.994 | locus YLR384C, strain iki3, stronger effect = lower value 0.972 | locus YLR418C, strain cdc73, stronger effect = lower value 0.997 | locus YML016C, strain PPZ1, stronger effect = lower value 1.01 | locus YML032C, strain rad52, stronger effect = lower value 1.01 | locus YML120C, strain ndi1, stronger effect = lower value 0.977 | locus YML124C, strain tub3, stronger effect = lower value 0.994 | locus YMR058W, strain fet3, stronger effect = lower value 0.986 | locus YMR078C, strain ctf18, stronger effect = lower value 0.996 | locus YMR125W, strain sto1, stronger effect = lower value 0.975 | locus YMR129W, stronger effect = lower value 0.97 | locus YMR205C, strain PFK2, stronger effect = lower value 0.935 | locus YMR223W, strain ubp8, stronger effect = lower value 1.02 | locus YMR231W, strain pep5, stronger effect = lower value 0.979 | locus YMR263W, strain SAP30, stronger effect = lower value 1.02 | locus YMR307W, strain GAS1, stronger effect = lower value 1.08 | locus YNL067W, strain RPL9B, stronger effect = lower value 1.01 | locus YNL071W, strain lat1, stronger effect = lower value 0.956 | locus YNL128W, strain TEP1, stronger effect = lower value 1.01 | locus YNL183C, strain NPR1, stronger effect = lower value 1 | locus YNL209W, strain ssb2, stronger effect = lower value 0.99 | locus YNL233W, strain BNI4, stronger effect = lower value 1.01 | locus YNL248C, strain rpa49, stronger effect = lower value 0.961 | locus YNL250W, strain rad50, stronger effect = lower value 1.01 | locus YNL271C, strain bni1, stronger effect = lower value 0.998 | locus YNL298W, strain CLA4, stronger effect = lower value 1 | locus YNL307C, strain MCK1, stronger effect = lower value 0.997 | locus YNL322C, strain KRE1 (second series), stronger effect = lower value 0.983 | locus YNR049C, strain mso1, stronger effect = lower value 0.967 | locus YNR052C, strain pop2, stronger effect = lower value 1 | locus YOL006C, strain TOP1, stronger effect = lower value 1.03 | locus YOL012C, strain htz1 1.06 | locus YOL147C, strain pex11, stronger effect = lower value 0.994 | locus YOR001W, strain rrp6, stronger effect = lower value 0.98 | locus YOR061W, strain CKA2, stronger effect = lower value 1.02 | locus YOR069W, strain VPS5, stronger effect = lower value 1.01 | locus YOR070C, strain gyp1, stronger effect = lower value 1 | locus YOR080W, strain dia2, stronger effect = lower value 0.926 | locus YOR083W, strain WHI5, stronger effect = lower value 0.987 | locus YOR106W, strain vam3, stronger effect = lower value 1.01 | locus YOR136W, strain idh2, stronger effect = lower value 0.988 | locus YOR144C, strain elg1, stronger effect = lower value 1 | locus YOR184W, strain ser1, stronger effect = lower value 0.987 | locus YOR231W, strain MKK1, stronger effect = lower value 1.05 | locus YOR265W, strain rbl2, stronger effect = lower value 0.993 | locus YOR270C, strain vph1, stronger effect = lower value 0.958 | locus YOR290C, strain snf2, stronger effect = lower value 0.995 | locus YOR316C, strain cot1, stronger effect = lower value 0.992 | locus YPL051W, strain arl3, stronger effect = lower value 1.01 | locus YPL078C, strain atp4, stronger effect = lower value 1 | locus YPL106C, strain sse1, stronger effect = lower value 0.943 | locus YPL240C, strain hsp82, stronger effect = lower value 0.991 | locus YPL241C, strain CIN2, stronger effect = lower value 1.01 | locus YPL256C, strain CLN2, stronger effect = lower value 1.07 | locus YPR119W, strain clb2, stronger effect = lower value 1 | locus YPR141C, strain kar3, stronger effect = lower value 1 | locus YPR163C, strain tif3, stronger effect = lower value 0.985 | locus YPR167C, strain met16, stronger effect = lower value 1 | strain wtn01, stronger effect = lower value 0.96
